According to PubChem BioAssay (NCATS):
Results filed as inconclusive are left out. A call without a number means that no potency is given here. The source made the active and inactive calls. Calls follow the shape of the dose curve; as a rule, active = well fitted curve in the direction sought with a large enough effect; inconclusive = small, poorly fitted or top-dose-only effect, or another doubt; inactive = no such curve, though single readings can be large; an effect the other way counts as inactive or inconclusive.

target: Aldehyde dehydrogenase, mitochondrial (Homo sapiens) (UniProt P05091); experiment: qHTS for Inhibitors of the Aldehyde Dehydrogenase Family (ALDH2) Primary screen (AID 2061308); conditions: ALDH2 enzyme inhibition qHTS, 1536-well; series mostly up to 56 µM; also: nearly all actives have a fitted effect of over 55% in size

Row | Compound | Potency
1 | CO[C@@H]1[C@]2(O)C(=O)N3/C=C\C(C)(C)c4[nH]c5ccccc5c4/C=C\3C(=O)N2[C@]23[C@H](CO)C(C)(C)N2c2ccccc2[C@]13O | inactive
2 | CC1(C)CC[C@]2(C(=O)O[C@@H]3O[C@H](CO[C@@H]4O[C@H](CO)[C@@H](O)[C@H](O)[C@H]4O)[C@@H](O)[C@H](O[C@@H]4O[C@H](CO)[C@@H](O)[C@H](O)[C@H]4O)[C@H]3O)[C@H](O)C[C@]3(C)C(=CCC4[C@@]5(C)CC[C@H](O[C@@H]6OC[C@@H](O)[C@H](O)[C@H]6O)[C@@](C)(C(=O)O)C5CC[C@]43C)[C@@H]2C1 (some centres undefined) | inactive
3 | COC(=O)C1=CO[C@@H](O[C@@H]2O[C@H](CO)[C@@H](O)[C@H](O)[C@H]2O)[C@@H]2[C@@H](C(=O)OC)[C@@H](O)C(O)[C@H]12 (some centres undefined) | inactive
4 | CC1(C(=O)O)CCCC2(C)C3CCC4CC3(CCC12)CC4C(=O)O (centres undefined) | inactive
5 | O=C(Cc1ccc(-c2ccccc2)cc1)NC1CCC1 | inactive
6 | CC(C)S(=O)(=O)NC[C@H](C)c1ccc(NC(=O)c2cc(F)cc(F)c2)cc1 | inactive
7 | CC(C)=CCc1c(O)cc2oc3cc(C)cc(O)c3c2c1C | inactive
8 | C[C@]1(CO)CN(c2cc(C(=O)Nc3ccc4c(c3)-c3c(c(C(N)=O)nn3-c3ccc(F)cc3)CC4)c(Cl)cn2)C[C@@]1(C)CO | inactive
9 | CC1=C(C(=O)OCc2ccccc2)C(c2ccc(-c3ccccc3)cc2)NC(=O)N1CCCCCC(=O)O (centres undefined) | inactive

target: Retinaldehyde dehydrogenase 3 (Homo sapiens) (UniProt P47895); experiment: qHTS for Inhibitors of the Aldehyde Dehydrogenase Family (ALDH1A3) Primary screen (AID 2061315); conditions: ALDH inhibition qHTS; series mostly up to 56 µM

Row | Compound | Potency
10 | C[N+]1(C)[C@@H]2CC[C@H]1CC(OC(=O)C(O)c1ccccc1)C2 (some centres undefined) | inactive
11 | C=C(C(=O)OC)[C@]12O[C@@](C)(CC[C@@]3(O)/C(=C\C)C(=O)O[C@]3(C)C[C@@H]1OC(=O)C(CO)CN1CCCC1C(=O)O)CC2=O (some centres undefined) | inactive
12 | COc1ccnc2[nH]cc(C(=O)C(=O)N3CCN(C(=O)c4ccccc4)CC3C)c12 (centres undefined) | inactive
13 | CC1=C2CC(=O)C(C)CC/C=C(\C)CC2(O)OC1=O (centres undefined) | inactive
14 | O=C(O)C(O[C@@H]1O[C@H](CO[C@@H]2O[C@H](CO)[C@@H](O)[C@H](O)[C@H]2O)[C@@H](O)[C@H](O)[C@H]1O)c1ccccc1 (some centres undefined) | inactive
15 | C/C=C/C=C/[C@@H]1O[C@](O)([C@H](CC)C(=O)NC/C=C/C=C(\C)[C@@H](OC)[C@@H](C)[C@@H]2O[C@H](/C=C/C=C/C=C(\C)C(=O)c3c(O)ccn(C)c3=O)[C@H](O)[C@@H]2O)[C@H](O)[C@H](O)C1(C)C | inactive
16 | C=C(C)C1CCC(C)C12CC(O)C1(C)OC1C2OC(=O)C(N)CCC(=O)O (centres undefined) | inactive
17 | O=C1NC(=Nc2ccccc2F)S/C1=C\c1ccc(C(=O)O)cc1 | inactive
18 | Cc1cc(Cn2cnc3c2CC(C(=O)O)N(C(=O)C(c2ccccc2)c2ccccc2)C3)ccc1N(C)C (centres undefined) | inactive
19 | COC(=O)C(Cc1ccccc1)NC(=O)c1ccccc1 (centres undefined) | inactive
20 | C=CC(C)(O)CC[C@H]1C(=C)CCC2[C@](C)(C(=O)O)CCC[C@@]21C (some centres undefined) | inactive
21 | CC1CC[C@]2(C(=O)O)CC[C@]3(C(=O)O)C(=CCC4[C@@]5(C)CC[C@H](O[C@@H]6O[C@H](CO)[C@@H](O)[C@H](O)[C@H]6O)C(C)(C)C5CC[C@]43C)C2C1C (some centres undefined) | inactive
22 | Cc1cc(O)c(C(C)C)cc1O[C@@H]1O[C@H](CO)[C@@H](O)[C@H](O)[C@H]1O | inactive
23 | COC(=O)C1=CO[C@@H](O[C@@H]2O[C@H](CO)[C@@H](O)[C@H](O)[C@H]2O)[C@@H]2[C@@H](C)[C@@H](OC(=O)/C=C/c3ccccc3)[C@@H](O)[C@H]12 | inactive
24 | CC1(C)CC[C@]2(C(=O)O[C@@H]3O[C@H](CO)[C@@H](O)[C@H](O)[C@H]3O)CC[C@]3(C)C(=CCC4[C@@]5(C)C[C@@H](O)[C@H](O)[C@](C)(C=O)C5CC[C@]43C)[C@@H]2[C@@H]1O (some centres undefined) | inactive
25 | C=C[C@H]1[C@H](O[C@@H]2O[C@H](CO)[C@@H](O)[C@H](O)[C@H]2O)OC=C(C(=O)OC)[C@H]1CC=O | inactive
26 | C=CC1(C)CC=C2C(CCC3C(C)(C(=O)O)CCCC23C)C1 (centres undefined) | inactive
27 | O=C(O)CC/C=C\C[C@H]1CO[C@@H](c2ccccc2Cl)O[C@H]1c1ccccc1O | inactive
28 | OC[C@H]1O[C@@H](OC[C@H]2O[C@@H](OC/C=C/c3ccccc3)[C@H](O)[C@@H](O)[C@@H]2O)[C@@H](O)[C@@H]1O | inactive
29 | C=C1C(=O)O[C@@H]2[C@H]3C(C)=CC(=O)C3=C(C)CC[C@@H]12 | inactive
